Screening results as filed in PubChem BioAssay.
TDP1 cell CPT: DT40-hTDP1 cell growth loss with CPT | chicken DT40 Tdp1-/-;hTDP1 cells + 20 nM CPT, ATP luminescence, 48 h | Potency, µM (top dose mostly 46.2 µM), actives largely listed as inhibitors | 420,000 compounds, 12% hits | AID 686979; further: nearly all actives have a fitted effect of over 55% in size
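Chicken DT40 Tdp1-/- cells complemented with human TDP1, 400 cells/well, exposed to compounds plus 20 nM camptothecin for at least 48 h at 37 C; viability read as ATP content by CellTiter-Glo luminescence.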
RORgamma inh: blocks mouse ROR gamma transcriptional activity; P51450; Potency, µM (doses to about 53.6 µM), hits mostly inhibitors; 310,000 compounds, 5.4% hits; Drosophila S2 Gal4-RORgamma UAS-luciferase reporter, 20 h; further: nearly all actives have a fitted effect of over 60% in size
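Stable Schneider cell line, Gal4 DNA-binding domain fused to ROR gamma, UAS-luciferase. Cmpd 1 hr RT → CuSO4 700 uM final → 20 hr RT → luciferase reagent 10 min → luminescence.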
TDP1 cell noCPT: qHTS for Inhibitors of human tyrosyl-DNA phosphodiesterase 1 (TDP1): qHTS in cells in absence of CPT. DT40 Tdp1-/- hTDP1 cells, no CPT, ATP luminescence, 48 h. Potency, µM (top dose mostly 46.2 µM), actives largely listed as inhibitors. 420,000 compounds, 15% hits; further: nearly all actives have a fitted effect of over 55% in size
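Chicken DT40 Tdp1-/- cells stably complemented with human TDP1 were seeded at 400 cells/well with DMSO in place of 20 nM camptothecin. After compound pinning, cells grew at least 48 hr at 37 °C; viability read by CellTiter-Glo luminescence.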
VP16 counter: inhibits Gal4-VP16 luciferase reporter, ROR gamma counter-screen. Drosophila S2 Gal4-VP16 UAS-luciferase, luminescence, 20 h. Potency, µM (highest dose often 53.6 µM), usual class: inhibitors. 310,000 compounds, 3.5% hits. AID 2546;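 further: Gal4-VP16 expression switched on by copper sulfate through the metallothionein promoter; nearly all actives have a fitted effect of over 50% in size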
TDP1 block: TDP1 (human) enzyme inhibition. Q9NUW8. recombinant TDP1, AlphaScreen DNA substrate cleavage. Potency, µM (titrated, usually from 130 µM), hits mostly inhibitors. 350,000 compounds, 0.28% hits; further: nearly all actives have a fitted effect of over 40% in size
Target sequence (Q9NUW8 whole entry, looked up): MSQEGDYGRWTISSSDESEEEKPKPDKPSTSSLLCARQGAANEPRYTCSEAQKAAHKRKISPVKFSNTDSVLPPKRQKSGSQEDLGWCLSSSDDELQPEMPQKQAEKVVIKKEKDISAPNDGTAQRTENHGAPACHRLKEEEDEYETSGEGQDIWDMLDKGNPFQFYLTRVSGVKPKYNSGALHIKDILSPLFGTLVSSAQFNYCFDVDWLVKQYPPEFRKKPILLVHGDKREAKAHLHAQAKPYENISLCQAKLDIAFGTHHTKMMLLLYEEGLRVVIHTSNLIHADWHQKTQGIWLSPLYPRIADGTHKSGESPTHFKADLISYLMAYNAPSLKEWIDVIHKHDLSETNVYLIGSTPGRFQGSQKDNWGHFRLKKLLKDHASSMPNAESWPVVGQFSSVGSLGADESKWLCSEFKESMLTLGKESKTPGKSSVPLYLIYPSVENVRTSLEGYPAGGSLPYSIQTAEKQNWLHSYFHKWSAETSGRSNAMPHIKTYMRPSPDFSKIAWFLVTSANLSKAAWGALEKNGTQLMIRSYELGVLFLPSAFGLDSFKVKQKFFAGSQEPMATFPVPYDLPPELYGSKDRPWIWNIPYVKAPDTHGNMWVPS
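Recombinant human Tdp1 (E. coli-expressed, 1 nM final) preincubated with compounds 15 min at room temperature, then 5'-biotin/3'-phosphotyrosine-FITC DNA substrate (15 nM final) added for 5 min. AlphaScreen beads (10 ug/ml final) added 10 min; cleavage lowers signal.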
A number is an active result. An excerpt weighted towards active compounds, which were near 19% of everything screened. The call rests on the fitted dose curve; in most records, active means well fitted curve in the direction sought with a large enough effect; inconclusive means small, poorly fitted or top-dose-only effect, or another doubt; inactive means no such curve, though single readings can be large; an effect the other way counts as inactive or inconclusive.

Results for COc1cccc(C(=O)N/N=C/C(Br)=C/c2ccccc2)c1 ?
TDP1 cell CPT: 1.8µM; RORgamma inh: inconclusive; TDP1 cell noCPT: 2.9µM; VP16 counter: inconclusive; TDP1 block: inactive

Results for O=C(NC(=S)Nc1ccccc1N1CCCC1)c1ccco1 ?
TDP1 cell CPT: inactive; RORgamma inh: inactive; TDP1 cell noCPT: inconclusive; VP16 counter: inactive; TDP1 block: inactive

How did FC(F)Oc1ccccc1NC(=S)NCCc1ccccc1 do in these assays?
TDP1 cell CPT: inactive; TDP1 cell noCPT: inconclusive

What do the screens show for `O=C1CN(S(=O)(=O)c2ccc(Cl)cc2)CC(=O)N1CCc1ccccc1`?
TDP1 cell CPT: inactive; RORgamma inh: inactive; TDP1 cell noCPT: inactive; VP16 counter: inactive; TDP1 block: inactive

How did CCOC(=O)Cc1csc(NC(=O)COc2ccc(N(C)S(=O)(=O)c3cccs3)cc2)n1 do in these assays?
TDP1 cell CPT: inconclusive; RORgamma inh: inactive; TDP1 cell noCPT: 29µM; VP16 counter: inactive; TDP1 block: inactive

How did O=C(NC(=S)NCCc1ccccc1)c1ccccc1F do in these assays?
TDP1 cell CPT: inactive; RORgamma inh: 18µM; TDP1 cell noCPT: inactive; VP16 counter: inconclusive; TDP1 block: inactive

What do the screens show for `O=C(Cn1c(S(=O)(=O)Cc2ccccc2)nc2ccccc21)N1CCCCC1`?
TDP1 cell CPT: inconclusive; RORgamma inh: inactive; TDP1 cell noCPT: inactive; VP16 counter: inactive; TDP1 block: inactive

What do the screens show for `CCOc1ccc(S(=O)(=O)NCc2ccccc2)cc1C(N)=O`?
TDP1 cell CPT: inconclusive; RORgamma inh: inactive; TDP1 cell noCPT: inconclusive; VP16 counter: inconclusive; TDP1 block: inactive

What do the screens show for `CC(C)Cc1ccc(-c2ccc3nccn3c2)cc1`?
TDP1 cell CPT: inconclusive; TDP1 cell noCPT: 18µM

Results for Nc1nn2c(C(F)(F)F)cc(=O)[nH]c2c1N=Nc1cccc(F)c1 ?
TDP1 cell CPT: inactive; RORgamma inh: 10µM; TDP1 cell noCPT: inactive; VP16 counter: inactive; TDP1 block: inactive

How did COC(=O)c1c(C)oc(C)c1S(=O)(=O)Nc1ccccc1 do in these assays?
TDP1 cell CPT: inactive; RORgamma inh: inactive; TDP1 cell noCPT: inactive; VP16 counter: inactive; TDP1 block: inactive

How did COc1ccccc1C1CC(c2ccc(Br)cc2)=NN1C(=O)c1cccnc1 (configuration not stated) do in these assays?
TDP1 cell CPT: 16µM; RORgamma inh: inactive; TDP1 cell noCPT: 16µM; VP16 counter: inactive; TDP1 block: inactive

What do the screens show for `COc1ccc(C2CC(c3ccc(OC)cc3)n3nc(NC(=O)c4ccco4)nc3N2)cc1` (configuration not stated)?
TDP1 cell CPT: inactive; RORgamma inh: 6.3µM; TDP1 cell noCPT: inactive; VP16 counter: 16µM; TDP1 block: inactive

How did COc1ccccc1-c1nnc(SCC(=O)Nc2c(Cl)cccc2Cl)o1 do in these assays?
TDP1 cell CPT: 18.4µM; RORgamma inh: inactive; TDP1 cell noCPT: 20.6µM; VP16 counter: inactive; TDP1 block: inactive

How did Cc1cccc(C)c1NC(=S)N(CCN(C)C)Cc1cccs1 do in these assays?
TDP1 cell CPT: inactive; RORgamma inh: 10µM; TDP1 cell noCPT: inactive; VP16 counter: inactive; TDP1 block: inactive

What do the screens show for `Cc1onc(-c2ccccc2)c1C(=O)N1CCCc2ccccc21`?
TDP1 cell CPT: inconclusive; RORgamma inh: inactive; TDP1 cell noCPT: 16µM; VP16 counter: inactive; TDP1 block: inactive

Results for CCN(CC)CCNC(=O)CN1C(=O)CSc2ccc(S(=O)(=O)N3CCOCC3)cc21 ?
TDP1 cell CPT: inactive; TDP1 cell noCPT: inactive; TDP1 block: inactive

Results for Cn1nccc1C(=O)NCc1ccc2c(c1)CCN2C(=O)c1ccccc1 ?
TDP1 cell CPT: inactive; TDP1 cell noCPT: inactive; TDP1 block: inactive

Results for CCN(CC)C(=O)Cn1c(=O)n(CC(=O)N2CCCCC2)c(=O)c2sccc21 ?
TDP1 cell CPT: inactive; RORgamma inh: inactive; TDP1 cell noCPT: inactive; VP16 counter: inactive; TDP1 block: inactive

What do the screens show for `COc1ccc(CNC(=O)Cn2c(=O)nc(-c3ccccc3)c3ccccc32)cc1OC`?
TDP1 cell CPT: inconclusive; TDP1 cell noCPT: 16µM; TDP1 block: inactive
